Assay results reported in article PMC7826789 (International Journal of Molecular Sciences, 2021).

Experiments:
Details in all cases: Compound Concentration (nM):1000
[1] = test system: ABL1(Q252H)-phosphorylated
[2] = test system: ABL1(T315I)-nonphosphorylated
[3] = test system: ABL1(T315I)-phosphorylated
[4] = test system: ABL1(Y253F)-phosphorylated
[5] = test system: ABL1-nonphosphorylated
[6] = test system: ABL1-phosphorylated
[7] = test system: ABL2
[8] = test system: ACVR1B
[9] = test system: ACVR1
[10] = test system: ACVR2A
[11] = test system: ACVR2B
[12] = test system: ACVRL1
[13] = test system: T1, ADCK3
T1 construct: gene CABC1

[14] = test system: ADCK4
[15] = test system: AKT1
[16] = test system: AKT2
[17] = test system: AKT3
[18] = test system: ALK(C1156Y)
[19] = test system: ALK(L1196M)
[20] = test system: ALK
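Also: KINOMEscan scanMAX binding as percent activity remaining versus control; lower means stronger binding.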

| Compound | Percent Control [1] [%] | Percent Control [2] [%] | Percent Control [3] [%] | Percent Control [4] [%] | Percent Control [5] [%] | Percent Control [6] [%] | Percent Control [7] [%] | Percent Control [8] [%] | Percent Control [9] [%] | Percent Control [10] [%] | Percent Control [11] [%] | Percent Control [12] [%] | Percent Control [13] [%] | Percent Control [14] [%] | Percent Control [15] [%] | Percent Control [16] [%] | Percent Control [17] [%] | Percent Control [18] [%] | Percent Control [19] [%] | Percent Control [20] [%] |
| --- | --- | --- | --- | --- | --- | --- | --- | --- | --- | --- | --- | --- | --- | --- | --- | --- | --- | --- | --- | --- |
| COc1cccc(-c2c[nH]c3c(N/N=C/c4ccncc4)ncnc23)c1 [GW814408X] | 1.1 | 50 | 48 | 0.5 | 1.2 | 0.3 | 11 | 42 | 17 | 75 | 71 | 59 | 100 | 36 | 100 | 100 | 100 | 97 | 99 | 100 |
| CN1CCN(C(=O)c2ccc(NC(=O)Nc3ccc(N(C)c4ccnc(Nc5ccc(CS(C)(=O)=O)cc5)n4)cc3)cc2)CC1.Cl [GW830263A] | 30 | 0 | 21 | 20 | 9 | 30 | 44 | 77 | 28 | 78 | 94 | 79 | 100 | 47 | 100 | 100 | 100 | 64 | 83 | 76 |
| COc1cc2ncnc(Nc3ccc4c(cnn4Cc4ccccc4)c3)c2cc1OC.Cl [GW282449A] | 100 | 100 | 100 | 100 | 90 | 100 | 100 | 100 | 100 | 100 | 100 | 97 | 100 | 100 | 100 | 100 | 100 | 96 | 100 | 93 |
| COc1ccc(COc2ccc(Cc3cnc(N)nc3N)cc2OC)cc1 [GW632580X] | 92 | 100 | 87 | 84 | 90 | 76 | 91 | 100 | 74 | 95 | 100 | 100 | 92 | 100 | 75 | 100 | 100 | 94 | 87 | 98 |
| Cl.O=S1CCN(Cc2ccc(-c3ccc4ncnc(Nc5ccc(OCc6ccccc6)c(F)c5)c4c3)o2)CC1 [GW576924A] | 100 | 100 | 100 | 100 | 100 | 89 | 100 | 100 | 100 | 100 | 100 | 94 | 100 | 100 | 100 | 100 | 100 | 100 | 100 | 100 |
| Cl.O=C(Nc1ccc(Oc2ccc3[nH]c(NC(=O)c4ccccc4)nc3c2)cc1)Nc1cc(C(F)(F)F)ccc1F [GW709042A] | 94 | 12 | 31 | 69 | 9.8 | 60 | 26 | 100 | 100 | 100 | 100 | 100 | 100 | 100 | 90 | 100 | 100 | 84 | 92 | 73 |
| Nc1ncnc2occ(-c3ccc(NC(=O)Nc4cc(C(F)(F)F)ccc4F)cc3)c12 [GW770249X] | 92 | 0 | 9.1 | 72 | 0.7 | 56 | 41 | 100 | 100 | 100 | 100 | 100 | 100 | 100 | 100 | 100 | 100 | 41 | 74 | 36 |
| COc1ccc2[nH]c3c4[nH]c5ccc(OC)cc5c4c4c(c3c2c1)C(=O)NC4=O [GW296115X] | 36 | 44 | 94 | 53 | 58 | 57 | 82 | 100 | 77 | 58 | 44 | 100 | 100 | 75 | 72 | 84 | 98 | 25 | 70 | 55 |
| NS(=O)(=O)c1ccc(N/N=C2\C(=O)Nc3ccc(Cl)cc32)cc1 [GW280670X] | 100 | 100 | 100 | 100 | 93 | 100 | 100 | 100 | 100 | 100 | 100 | 100 | 100 | 100 | 100 | 100 | 100 | 100 | 100 | 100 |
| CN(C)c1cc2c(Nc3ccc4c(cnn4Cc4ccccc4)c3)ncnc2cn1 [GW282974X] | 66 | 74 | 100 | 65 | – | 54 | 95 | 100 | 87 | 100 | 100 | 87 | 98 | 100 | 79 | 100 | 100 | 97 | 94 | 100 |
